aSyn UTR act: Activators via SNCA 5'UTR binding, MLPCN; activity score, % (tested at 7.5 µM), hits read low; 300,000 tested, 7.1% active; alpha-synuclein 5'UTR reporter, activators screen; in the data active means activity score below about -60%
Of the large screens only hits and unclear results are named; the others gave an inactive call. A selection follows.

CCn1c2ccccc2c2cc(Nc3cc(C)nc4ncnn34)ccc21	none
N/C(=N\OC(=O)c1cccs1)c1ccccc1	aSyn UTR act -250.1
CC(C)(C)C(=O)Nc1ccc(C(=O)Nc2cccnc2)cc1	aSyn UTR act -120
Cc1cccc(/C=C(\c2nc3ccccc3[nH]2)S(=O)(=O)c2ccccc2)c1	aSyn UTR act -118
O=C(Cc1ccccc1F)Nc1nc(-c2cccs2)cs1	aSyn UTR act -77.8
CCn1c(SCC(O)c2ccccc2)nnc1-c1ccccc1 (stereo not drawn)	aSyn UTR act -69.8
Cc1ccc(-c2csc(C(C#N)=C3CCCC3)n2)cc1	aSyn UTR act -236
CCOC(=O)c1[nH]cnc1N=Nc1c(O)ccc2ccccc12	none
Nc1nc(N2CCN(C(=O)c3ccco3)CC2)nc2ccccc12	aSyn UTR act -102
CCOc1cccc(-c2cc(C(=O)NN)[nH]n2)c1	aSyn UTR act -63.6
COc1ccc(/C=C/C(=O)c2cc(F)ccc2OC(=O)c2ccccc2)cc1OC	none
COc1ccc(/C(C)=N/NC(=O)c2ccccc2OCc2ccccc2)c(OC)c1	aSyn UTR act -118
Oc1cccc(/C=N\Nc2nncc(-c3ccccc3)n2)c1	aSyn UTR act -210
O=C(O)c1ccc(N/N=C/c2ccc(-c3cc(Cl)ccc3Cl)o2)cc1	aSyn UTR act -156
C=CCN(C(=O)C1CSC2(C)CCC(=O)N12)c1nc(-c2ccccc2)cs1 (stereo not drawn)	aSyn UTR act -68.1
C/C(=N\NC(=O)c1ccco1)c1ccc(NC(=O)c2cccs2)cc1	aSyn UTR act -106
O=C1NC(=Nc2ccc3ccccc3c2)S/C1=C/c1ccco1	aSyn UTR act -91
O=C(NCc1ccco1)c1cc(-c2ccc3c(c2)OCO3)on1	aSyn UTR act -97
CCN(CC)S(=O)(=O)c1cccc(C(=O)Oc2cccc(NC(=O)c3cccs3)c2)c1	aSyn UTR act -66
COc1ccc(C(=O)Nc2ccc3nc(C)c(C)nc3c2)cc1	aSyn UTR act -86.9
Nc1c(C(=O)Nc2ccc(F)cc2)sc(=S)n1-c1ccccc1F	aSyn UTR act -84
O=C(Nc1ccc(-c2nc3ccc(NC(=O)c4cccs4)cc3[nH]2)cc1)c1cccs1	none
CCOC(=O)/C(C#N)=C/c1ccc(-c2ccsc2C(=O)OC)o1	aSyn UTR act -117.4
CCc1cc2c(=O)n(CC(C)C)cnc2s1	aSyn UTR act -101
c1ccc2c(c1)NC1(CCCC1)n1c-2nc2ccccc21	aSyn UTR act -141
c1ccc(-c2cn(CC3CCCCC3)nn2)cc1	aSyn UTR act -200.0
Cc1ccc(CC(=O)NCc2ccc(Cl)cc2)cc1	aSyn UTR act -76
COc1cccc(C(=O)Nc2nc3c(s2)CN(C)CC3)c1	aSyn UTR act -85
Cc1cc(C(=O)CSc2nnnn2C)c(C)n1Cc1ccco1	aSyn UTR act -109
CN(C(=O)c1ccc2c(Cl)c3c(nc2c1)CCC3)c1ccccc1	aSyn UTR act -223
CC(C)CN1CCN(Cc2cnc(-c3ccc(Cl)cc3)nc2)CC1CCO (stereo not drawn)	aSyn UTR act -78
O=C(O)Cc1sc(Nc2ccc(F)cc2)nc1-c1cccs1	aSyn UTR act -132
CCOC(=O)C1=C(C)C/C(=N\NC(=O)c2ccccc2O)CC1	aSyn UTR act -79.0
Cc1ccsc1/C=N/NC(=O)c1ccco1	aSyn UTR act -81
Cc1ccc(-c2cc(C(=O)NCc3ccco3)no2)cc1	aSyn UTR act -154
COc1ccc(N(CC(=O)Nc2ccc3c(c2)OCCO3)S(C)(=O)=O)c(OC)c1	aSyn UTR act -70.8
Cc1ccc(-c2noc(CN3CCC(C(N)=O)CC3)n2)cc1	aSyn UTR act -86.0
Cc1cccn2c(=O)c(C(=O)NC3CCCCC3)c(O)nc12	aSyn UTR act -66.5
Fc1ccc(NC(=S)N2N=CCC2c2ccccc2)cc1 (stereo not drawn)	aSyn UTR act -100.7
COc1ccc(-c2nnc(SCC(=O)c3ccc[nH]3)o2)cc1	aSyn UTR act -107
Cc1ccc(C2=N/C(=C\N3CCCCC3)C(=O)O2)cc1	aSyn UTR act -105
Cn1c(SCc2ccc(Br)cc2)nnc1-c1ccccn1	aSyn UTR act -92.9
CC#CCCCC(=O)Nc1ccccc1C(=O)O	aSyn UTR act -75
COc1ccccc1-n1cnc2cc(NCc3ccco3)ccc21	none
COc1ccccc1Nc1nc2ccccc2[nH]1	aSyn UTR act -119.7
Cc1cc(=O)oc2cc(Nc3ccccc3)ccc12	aSyn UTR act -90
CC(C)NC(=O)c1ccc2c3n(nc2c1)-c1ccccc1CO3	none
COc1cccc(NC(=O)c2csc3c2CCCC3)c1	aSyn UTR act -134
CC(NC(=O)Nc1ccc2c(c1)OCO2)C1CCCO1 (stereo not drawn)	aSyn UTR act -112
CCCNC(=O)c1ccc2c(=O)c(O)c(-c3cccc(Br)c3)[nH]c2c1	none
CCN1CCN(/C=N/c2nc(C)cs2)CC1	aSyn UTR act -83
Cc1cccc(-c2nc(N)nc(N)n2)c1	aSyn UTR act -74
CCC(=O)Nc1ccc(C(=O)OCc2ccccc2Cl)cc1	aSyn UTR act -168
Clc1cccc(N/N=C/c2ccncc2)c1	aSyn UTR act -117
CCN1C(=O)/C(=C/c2nc3ccccc3c(=O)n2-c2ccc(C)cc2)c2ccccc21	aSyn UTR act -139
Cc1ccc(Nc2nc(N)nc(CSCCO)n2)cc1	aSyn UTR act -111.5
CC1CCc2c(sc(NC(=O)CSc3ncn[nH]3)c2C#N)C1 (stereo not drawn)	none
CCN(CC)c1ccc(/C=N/N2CCOCC2)cc1	aSyn UTR act -152
CCN=C1S/C(=C\c2ccc(-c3cccc(C(=O)O)c3)o2)C(=O)N1CC	aSyn UTR act -69
COc1ccc(CCn2c(-c3ccccc3)nc3c(c(=O)c4ccccc4n3C)c2=O)cc1	aSyn UTR act -86.4
Cc1ccnc(NC(=S)NC(=O)c2cncc(Br)c2)c1	aSyn UTR act -81
COc1ccc(C(=O)Nn2c(SCc3cccc([N+](=O)[O-])c3)nc3ccccc3c2=O)cc1	none
CSc1cccc(NC(=O)Nc2ccc(Cl)cc2)c1	aSyn UTR act -96.5
Cc1ccc(-n2cnc3c(sc4nccc(N(C)C)c43)c2=O)cc1	aSyn UTR act -132
c1cncc(CSc2ccc(-c3ccc4c(c3)OCO4)nn2)c1	aSyn UTR act -109
COCCn1c(C)cc(C(=O)COC(=O)c2cc3c(s2)CCC3)c1C	aSyn UTR act -78.4
Cc1cn(-c2ccc(Br)cc2)[nH]c1=O	aSyn UTR act -79
CCCC(=O)Nc1nc2c(s1)COc1ccccc1-2	aSyn UTR act -134
CC(=O)c1ccc(NC(=O)c2ccn(C(=O)OCC(C)C)n2)cc1	aSyn UTR act -86
COc1ccc2c(c1)C1OCCC1C(c1ccco1)N2 (stereo not drawn)	aSyn UTR act -76
Cc1ccc(Nc2nc(-c3ccccc3)c(CC(=O)O)s2)cc1	aSyn UTR act -155
FC(F)(F)c1ccc2c(c1)nc1n2CCCC1	aSyn UTR act -65
Cc1ccc(NC(=O)/C(Cl)=C\c2ccccc2)cc1	aSyn UTR act -105.2
Cc1ccc(OCC(=O)N/N=C/C=C/c2ccco2)c(Br)c1	aSyn UTR act -64
CNS(=O)(=O)c1cc2c3c(cccc3c1)C(=O)NC2=O	none
CC(=O)c1ccc(NC(=O)/C(Cl)=C/c2ccccc2)cc1	aSyn UTR act -174.7
Cn1c(N)c(C(=O)Nc2ccc3ccccc3c2)sc1=S	aSyn UTR act -186
CN(C)c1nc(N)nc(CSc2nc3cc(Cl)ccc3o2)n1	aSyn UTR act -126
Clc1nc2ccccc2cc1-c1nnn(-c2ccccc2Br)n1	aSyn UTR act -128
